# Assay outcomes as filed in PubChem BioAssay.
# Abeta yeast res: A-beta toxicity reversal in yeast | yeast expressing A-beta42, growth rescue, OD600, 48 h; response scale: 0% DMSO, 100% iron-clioquinol control | Potency, µM (top dose mostly 46.1 µM), actives largely listed as activators | 410,000 compounds, 0.063% hits; further: nearly all actives have a fitted effect of over 55% in size
#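 Growth rescue measured by 600 nm absorbance after 48 h yeast culture at 30 C with compound. Values normalized between DMSO and an equimolar ferric chloride plus clioquinol control.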
# FUS yeast rescue: suppressors of FUS proteinopathy in yeast; S. cerevisiae FUS-expressing, growth rescue, OD600, 24 h; Potency, µM (highest dose often 76.6 µM), usual class: activators; 390,000 compounds, 0.24% hits; AID 1347120;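 further: plate controls were DMSO vehicle for no effect and reference control for full effect; nearly all actives have a fitted effect of over 55% in size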
#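 Compound concentration series was pinned onto galactose-induced FUS-expressing yeast seeded at OD 0.005. Plates sat 24hr at 30C; absorbance at 600 nm gave growth. DMSO served as background control.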
# aSyn yeast inh: rescues yeast growth from alpha-synuclein toxicity; 370,000 compounds, 0.14% hits; Potency, µM (top dose mostly 46.1 µM), for the others: at the highest dose growth rescue (activation), usual class: activators; Yeast expressing alpha-synuclein, growth rescue, BacTiter-Glo, 24 h; AID 652106; further: % of control where 0% means no effect; nearly all actives have a fitted effect of over 65% in size
#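 Screening used galactose-induced yeast with toxic alpha-synuclein levels, exposed to compound for 24 hr at 30 deg C. Cell growth, read with BacTiter-Glo luminescence, gave the measured signal.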
# TDP-43 yeast inh: rescues yeast growth from TDP-43 toxicity; TDP-43 expressing yeast growth rescue, BacTiter-Glo, 24 h; Potency, µM (highest dose often 46.1 µM), for the others: at the highest dose growth rescue (activation), usual class: activators; 410,000 compounds, 1.8% hits; AID 652104; further: % of control where 0% means no effect; nearly all actives have a fitted effect of over 50% in size
#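 Cell-based yeast growth screen: TDP-43 expression induced in galactose, inoculum OD600=0.02 after raffinose pregrowth to mid-log. Read-out BacTiter-Glo luminescence at 24 hr, 30 deg C; inhibition of toxicity seen as signal increase.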
# * hit, by the source's call; i = inactive; ? = inconclusive; . = no result shown. Rows were chosen to be rich in hits. Some 2.1% of all compounds tested hit in one or more screens of this group. The call rests on the fitted dose curve; in most records, active means well fitted curve in the direction sought with a large enough effect; inconclusive means small, poorly fitted or top-dose-only effect, or another doubt; inactive means no such curve, though single readings can be large; an effect the other way counts as inactive or inconclusive. Potency means the concentration at half of the fitted maximal effect.
SMILES,Abeta yeast res,FUS yeast rescue,aSyn yeast inh,TDP-43 yeast inh
O=C(Nc1ccc(F)c(Cl)c1)C1CCCN(c2cnccn2)C1 (stereo unspecified),i,i,?,?
CCCc1nc(SCC(=O)c2ccccc2)c2c(=O)n(C)c(=O)n(C)c2n1,i,i,?,14.1µM*
Cc1[nH]c(-c2ccc(F)cc2)cc1C(=O)N1CCN(c2ccccc2)CC1,i,i,?,17.8µM*
CCCCCCOc1ccc(NC(=O)CC2C(=O)N(CC)C(=S)N2Cc2ccco2)cc1 (stereo unspecified),i,.,14.1µM*,?
CC(C)CNC(=S)NC(=O)c1ccc(F)cc1,i,.,-3.5%,14.1µM*
O=C(c1ccccc1)N1CC[C@H]2[C@H](CCCN2Cc2ccccc2)C1,.,i,.,.
O=C(CSc1nc2ncccc2[nH]1)N1CCOCC1,.,i,.,.
CCC(c1nnnn1-c1ccc2c(c1)OCCO2)N1CCN(c2ccc(F)cc2)CC1 (stereo unspecified),i,i,9.5%,0.0%
Cc1[nH]c2ccccc2c1N=Nc1cccc(C(=O)O)c1,i,i,-59.4%,17.8µM*
COc1ccc(C2C=C(c3ccccc3)Nc3ncnn32)cc1 (stereo unspecified),i,i,1.1%,?
COc1cccc(-c2nnc(NC(=O)c3ccc(Cl)s3)o2)c1,?,i,?,10µM*
C=CCNC(=O)CSc1nc2c(c(=O)[nH]1)CCCC2,.,i,.,.
Cc1ccc(-n2c(SCc3nc(-c4ccc(Cl)cc4)no3)nnc2-c2ccncc2)cc1,i,?,.,35.5µM*
COC(=O)c1ccc(/C=C/C(=O)c2ccc(OC)cc2)cc1,i,i,1.4%,-4.8%
COc1cccc(C(C)(O)c2nc(/C=C/c3ccccc3)cs2)c1 (stereo unspecified),i,i,?,25.1µM*
Cc1c(C(=O)N2CCCCC2C)sc2ncnc(N3CCc4ccccc4C3)c12 (stereo unspecified),i,i,0.5%,?
CCN(CC)/[N+]([O-])=N/Oc1ccc([N+](=O)[O-])cc1[N+](=O)[O-],.,.,-73.0%,.
Cc1ccc(Cl)cc1N1CCN(C(=O)c2cnc(N3CCOCC3)c3ccccc23)CC1,i,15.8µM*,.,22.4µM*
O=C(Nc1nnc(-c2ccc(F)cc2)o1)c1cc(Cl)sc1Cl,i,.,?,?
CCN1C(=O)[C@H]2[C@@H](c3ccc(C)cc3)N3C(=O)N(c4cccc(Br)c4)C(=O)[C@@]3(Cc3ccccc3)[C@H]2C1=O,i,35.5µM*,-2.2%,-10.3%
CC(C)(C)c1cc(C(=O)Nc2ccc(F)cc2)n(Cc2ccc(F)cc2)n1,?,i,-10.6%,20µM*
Cc1ccc(CCNS(=O)(=O)c2cc(-c3cc(C)no3)ccc2C)cc1,i,i,.,22.4µM*
CCOc1ccc(CCNC(=O)c2cc3sccc3n2CC)cc1OC,.,i,.,.
CCOC(=O)c1sc(NCCNc2nc(C)c(C(=O)OCC)s2)nc1C,i,i,6.9%,-25.2%
O=C1N2Cc3ccccc3C2CS(=O)(=O)N1Cc1ccccc1 (stereo unspecified),.,i,.,.
SMILES,Abeta yeast res,FUS yeast rescue,aSyn yeast inh,TDP-43 yeast inh
Cc1ccc(C(=O)/C=C/c2ccc3ncccc3c2)cc1,i,i,-3.7%,12.6µM*
Cc1c(C2(O)CCCCC2)[nH]c2cc(C(F)(F)F)ccc12,i,i,-15.9%,6.31µM*
CC(C)N(Cc1nc(-c2ccccc2)no1)C(=O)CN(C)S(=O)(=O)c1ccccc1,i,i,13.3%,12.6µM*
CCOC(=O)c1ccc(CNc2ncnc3nc[nH]c23)cc1,.,.,25.1µM*,.
COc1ccc(Oc2c(-c3cccs3)cnn(-c3ccc(C)cc3)c2=O)cc1,.,i,.,.
O=C(NC(=S)Nc1ccccc1O)c1cncc(Br)c1,?,i,17.8µM*,10.8%
CCCN1CNc2c(c(=O)[nH]c(=S)n2CCc2ccc(C)c(C)c2)C1,.,.,-11.6%,.
Nc1cc(N2CCCCC2)c([N+](=O)[O-])cc1Cl,i,.,12.6%,?
COc1cccc(Oc2nc(-c3ccncc3)nc3ccccc23)c1,i,i,29.6%,12.6µM*
CCn1cc(C(=O)NC(=S)Nc2ccccc2Br)cn1,i,i,-0.5%,14.1µM*
C=CCCC(=O)N[C@H]1CC[C@@]23CCCN2C(=O)CCC[C@H]3[C@H]1CCC,.,i,.,.
Cc1[nH]c2ccc(C(=O)N3CCN(c4ccccc4F)CC3)cc2c1C,i,?,.,22.4µM*
Cc1cccc(OCC(=O)NCc2ccc3c(c2)CCN3C(=O)c2ccccc2)c1,i,?,.,25.1µM*
CCOc1ccc2nc(SCC(=O)NNC(=O)c3ccco3)c(C)cc2c1,i,i,1.5%,-12.7%
Cn1nc(C(C)(C)C)cc1NC(=O)C1(C)CCN1C(=O)C1(c2ccccc2)CC1 (stereo unspecified),i,i,8.9%,?
C=CC[C@@H](CC(=O)N[C@H](CO)Cc1ccccc1)C(=O)N[C@@H](COC(=O)[C@@H](CC=C)CC(=O)OC(C)(C)C)Cc1c[nH]c2ccccc12,i,17.8µM*,0.7%,-6.2%
Cc1ccc(C)c(N2CCN(S(=O)(=O)c3cc(C(=O)Nc4ccccc4C(F)(F)F)ccc3F)CC2)c1,3.98µM*,i,.,?
Fc1ccc(C(Nc2ccccn2)c2c[nH]c3ccccc23)cc1 (stereo unspecified),?,i,?,20µM*
Oc1ccccc1C=NNC(=S)NC1CC2C=CC1C2 (stereo unspecified),?,i,?,12.6µM*
C=CCOC/C=C/C#CCN(Cc1ccc(OC)cc1OC)C(=O)Nc1ccccc1,.,i,.,.
Cc1ccc(CNC(=O)COC(=O)c2nc(-c3ccccc3)oc2C)cc1,i,i,1.0%,35.5µM*
O=[N+]([O-])c1ccc2c(c1)/C(=C/c1ccc(C=S)cc1)C=C2,.,.,0.8%,.
CCn1ncc([N+](=O)[O-])c1C(=O)Nc1ccc(C(=O)N2CCCCC2)cc1,i,i,2.1%,-0.8%
Cc1ccc(C)c(Cn2c(-c3cccs3)nc3ccccc32)c1,i,i,.,20µM*
CCOc1cccc2sc(N3CCN(C(=O)c4ccco4)CC3)nc12,i,i,.,?
SMILES,Abeta yeast res,FUS yeast rescue,aSyn yeast inh,TDP-43 yeast inh
CC1(C)Cc2ccccc2-c2nnc(SCc3ccc(C#N)cc3)n21,i,i,17.9%,12.6µM*
Cc1ccccc1C(=O)Oc1ccc2ccc(O)cc2c1,i,i,-9.0%,17.8µM*
CCC/C=N/Nc1nnc(Cc2ccccc2)c(=O)[nH]1,i,i,0.3%,-6.3%
Cc1cccc(NC(=O)CO/N=C/c2ccc3c(c2)OCO3)c1,i,.,3.5%,0.2%
Cc1csc2ncnc(N3CCN(S(=O)(=O)c4cccc(C(F)(F)F)c4)CC3)c12,i,.,11.8%,17.8µM*
Oc1cccc2ccc(/C=C/c3ccccc3Br)nc12,?,i,?,-65.7%
